Where “and” joins values, the source holds several entries; their conditions need not be identical. Equal values may be shown once. Calls of active or inactive are those of the source.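 Rule for the calls, unless noted: active = normalized viability below 100% at a tested concentration; inactive = the rest.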
Key:
[1] = Wnt pathway potentiators raising nuclear beta-catenin – imaging, WNT3A-conditioned medium, mouse C2C12, NPC library, primary screen (AID 1117326; in the data active = nuclear beta-catenin stimulation mostly above about 4.2%, no sharp cut-off; inactive = mostly below about 10%); details: stronger effect = higher value
[2] = stimulators of insulin release from INS-1E, primary screen, cell-based, 5 mM glucose, NPC library (AID 1117329;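 active = compound raises insulin release from rat beta cells at 5 mM glucose, no numeric limit stated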); details: rat INS-1E insulin secretion, at 10 µM, stronger effect = higher value
[3] = growth inhibition of GSK3B-pretreated HCT116 cells – cell-based, CellTiter-Glo, 0.2 to 20 µM (AID 1117336;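 active = compounds lowering colon cancer cell viability after pretreatment blocking the GSK3B kinase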); details: HCT116 viability after GSK3B inhibitor, at 20 µM, stronger effect = higher value
[4] = inhibition of endothelial tube formation, primary screen, imaging, VEGF stimulated, CD31 staining, tube area, NPC library (AID 1117340;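 active = compound that reduces growth-factor-driven endothelial tube area in a mixed cell culture, no cutoff stated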); details: VEGF-stimulated ADSC/ECFC co-culture, at 10 µM, stronger effect = higher value
[5] = GLP1 release stimulators, primary, NCI-H716, NPC library (AID 1117341;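 active = compound raises GLP1 secretion from the human gut endocrine cells, with no numeric limit stated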); details: NCI-H716 cells, at 10 µM, stronger effect = higher value
[6] = HCT116 colon cancer cell growth inhibition, primary screen, CellTiter-Glo luminescence, NPC library (AID 1117342;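 active = compounds that lower survival of HCT116 colon cancer cells in the luminescence readout, no numeric limit stated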); details: at 20 µM (top of the series)
[7] = reduced SW480 viability measured with CellTiter-Glo, NPC library, primary (AID 1117343;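 active = compounds that lower viability of the colon cancer cells in the luminescence readout, with no numeric limit stated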); details: CellTiter-Glo luminescence; at 20 µM (top of the series)
[8] = NPC library primary testing for decreased DLD-1 cell viability via CellTiter-Glo (AID 1117346;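 active = compounds that lower survival of DLD-1 colon cancer cells in the luminescence readout, no cutoff given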); details: DLD-1 viability, CellTiter-Glo luminescence; at 20 µM (top of the series)
[9] = molecular target: 6-phosphogluconate dehydrogenase, decarboxylating (Homo sapiens) (UniProt P52209); assay: inhibition of human phosphogluconate dehydrogenase – biochemical, recombinant enzyme, NADPH absorbance, primary screen (AID 1159550;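 active = at least 20% inhibition of 6-phosphogluconate dehydrogenase activity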); details: recombinant 6PGD, NADPH absorbance 341 nm; at 10 µM; stronger effect = higher value
Chain of 6-phosphogluconate dehydrogenase, decarboxylating (Homo sapiens) (P52209 whole entry, looked up): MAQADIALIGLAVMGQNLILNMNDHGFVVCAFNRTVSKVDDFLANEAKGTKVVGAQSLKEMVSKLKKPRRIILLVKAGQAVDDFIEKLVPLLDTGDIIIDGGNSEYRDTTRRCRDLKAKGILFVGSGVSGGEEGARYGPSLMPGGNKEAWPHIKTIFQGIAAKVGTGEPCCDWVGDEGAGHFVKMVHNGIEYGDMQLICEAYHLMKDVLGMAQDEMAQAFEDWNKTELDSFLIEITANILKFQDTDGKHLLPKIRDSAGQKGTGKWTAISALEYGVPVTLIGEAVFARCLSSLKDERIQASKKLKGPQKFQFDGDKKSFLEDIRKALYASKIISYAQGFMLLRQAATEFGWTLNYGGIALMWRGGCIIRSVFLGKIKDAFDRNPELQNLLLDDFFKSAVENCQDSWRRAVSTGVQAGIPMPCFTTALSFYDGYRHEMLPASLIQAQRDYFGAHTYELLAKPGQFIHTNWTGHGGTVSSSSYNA

[10] = modulation of C. elegans fzo-1 (AID 1259413; call rule not given here;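 note: fzo-1 mutant C. elegans worms in liquid wells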); details: C. elegans fzo-1 modulator screen, mean read-out; stronger effect = higher value
[11] = EMT-state selective cytotoxicity in co-culture – imaging, PC-3E GFP, TEM4-18 mCherry, primary screen (AID 1345086;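 active = compounds killing one labelled cell type while sparing the other, by normalised counts and ratio limits, not self-fluorescent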;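 for all read-outs here: cells exposed to compound for 72 h before imaging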;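 for red/green cell ratio (normalised): normalised mesenchymal count divided by normalised epithelial count so high means epithelial killing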); details: PC-3E GFP / TEM4-18 mCherry co-culture, imaging cell counts, at 1 µM; for red/green cell ratio (normalised): actives lie on both sides, counts scaled to control wells, 1 = unselective
[12] = MELAS cybrid and Rieske KO viability enhancers – cell-based, MELAS cybrids, Rieske KO mouse fibroblasts, CellTiter-Glo, primary screen (AID 1508586;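 active = mean z-score across replicates of 1.96 or higher in either the MELAS or the Rieske mutant cell line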;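 note: z relative to plate mean and SD of compound and empty wells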); details: low glucose
[13] = molecular target: NAD(+) hydrolase SARM1 (Homo sapiens) (UniProt Q6SZW1); assay: blocking NAD cleavage by SARM1 SAM-TIR – cell lysate, NAD-Glo luminescence (AID 1508614;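 active = compound whose remaining NAD level is above about 45 nM, limit read from the data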;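 note: higher remaining NAD means stronger inhibition of SARM1 NADase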); details: SAM-TIR HEK293T lysate NADase, at 1 µM, stronger effect = higher value
Chain of NAD(+) hydrolase SARM1 (Homo sapiens) (Q6SZW1 whole entry, looked up, the tested form may be a part): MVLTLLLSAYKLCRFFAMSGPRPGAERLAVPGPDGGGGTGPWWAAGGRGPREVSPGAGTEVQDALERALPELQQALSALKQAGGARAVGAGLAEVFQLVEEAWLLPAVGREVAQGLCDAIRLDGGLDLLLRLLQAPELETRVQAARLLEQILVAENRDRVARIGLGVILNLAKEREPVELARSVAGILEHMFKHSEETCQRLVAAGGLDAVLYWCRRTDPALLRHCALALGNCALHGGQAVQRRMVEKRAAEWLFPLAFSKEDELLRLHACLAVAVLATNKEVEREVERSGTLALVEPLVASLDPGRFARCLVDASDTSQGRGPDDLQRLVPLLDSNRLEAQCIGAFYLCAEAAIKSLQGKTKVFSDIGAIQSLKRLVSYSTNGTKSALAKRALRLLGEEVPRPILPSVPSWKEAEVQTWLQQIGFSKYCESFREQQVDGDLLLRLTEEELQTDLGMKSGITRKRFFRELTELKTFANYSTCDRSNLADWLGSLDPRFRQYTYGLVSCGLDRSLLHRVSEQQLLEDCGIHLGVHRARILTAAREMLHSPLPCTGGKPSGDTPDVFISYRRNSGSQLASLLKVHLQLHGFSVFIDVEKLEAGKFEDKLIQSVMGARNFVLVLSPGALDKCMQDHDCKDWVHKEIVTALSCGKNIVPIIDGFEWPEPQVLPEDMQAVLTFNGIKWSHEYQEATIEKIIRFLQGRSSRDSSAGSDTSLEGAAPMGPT

[14] = molecular target: Mitogen-activated protein kinase 7 (Homo sapiens) (UniProt Q13164); assay: Gal4-ERK5 driven luciferase induction – cell-based, HTS, primary screen (AID 1508626;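 active = luciferase signal above three times the same-plate solvent-only control wells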;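 note: luciferase driven by Gal4-ERK5 fusion binding five Gal4 sites before minimal TATA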); details: HeLa Gal4-ERK5 transactivation, 18 h, at 5 µM, stronger effect = higher value
Chain of Mitogen-activated protein kinase 7 (Homo sapiens) (Q13164 whole entry, looked up, the tested form may be a part): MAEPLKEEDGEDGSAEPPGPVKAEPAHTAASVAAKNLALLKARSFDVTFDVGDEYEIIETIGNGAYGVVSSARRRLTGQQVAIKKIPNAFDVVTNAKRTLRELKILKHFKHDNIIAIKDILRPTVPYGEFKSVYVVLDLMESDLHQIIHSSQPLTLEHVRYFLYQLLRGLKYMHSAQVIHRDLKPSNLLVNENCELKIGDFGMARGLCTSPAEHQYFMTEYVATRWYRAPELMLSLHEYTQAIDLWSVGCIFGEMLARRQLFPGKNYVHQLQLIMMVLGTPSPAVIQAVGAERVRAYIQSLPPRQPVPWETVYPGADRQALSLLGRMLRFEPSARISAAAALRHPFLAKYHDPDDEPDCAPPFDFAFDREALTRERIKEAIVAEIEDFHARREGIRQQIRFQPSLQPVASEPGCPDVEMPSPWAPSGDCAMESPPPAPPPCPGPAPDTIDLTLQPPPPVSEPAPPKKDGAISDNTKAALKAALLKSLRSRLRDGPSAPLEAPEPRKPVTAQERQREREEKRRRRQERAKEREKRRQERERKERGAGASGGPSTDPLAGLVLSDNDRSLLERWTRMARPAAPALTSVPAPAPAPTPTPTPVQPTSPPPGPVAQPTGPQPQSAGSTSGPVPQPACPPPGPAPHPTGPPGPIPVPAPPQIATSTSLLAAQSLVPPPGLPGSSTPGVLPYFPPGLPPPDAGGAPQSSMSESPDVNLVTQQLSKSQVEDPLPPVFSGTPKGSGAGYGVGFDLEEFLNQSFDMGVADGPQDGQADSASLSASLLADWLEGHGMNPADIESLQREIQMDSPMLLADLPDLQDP

F380Y = assay: BK channel mutant inhibitors and activators – cell-based, U2OS BacMam, thallium flux, beta subunits, selectivity assay, profiling panel (AID 1259406;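 active = thallium flux through the channel raised or lowered by more than 3 SD from vehicle-only wells, actives on both sides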;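 note: initial slope of Thallos dye fluorescence rise after thallium is added; log ratio against the mean of 0.3% DMSO vehicle wells on the same plate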); details: U2OS BacMam BK variants, at 30 µM
F380Y/beta1 = assay: as above; details: U2OS BacMam BK variants, at 30 µM
F380Y/beta2Delta = assay: as above; details: U2OS BacMam BK variants, at 30 µM
F380Y/beta4 = assay: as above; details: U2OS BacMam BK variants, at 30 µM
[15] = molecular target: Calcium-activated potassium channel subunit alpha-1 (Homo sapiens) + Leucine-rich repeat-containing protein 26 (Homo sapiens) (UniProt Q12791+Q2I0M4); assay: as above; details: U2OS BacMam BK variants, F380Y/Slo1WT/gamma1, at 30 µM
Chain of Calcium-activated potassium channel subunit alpha-1 (Homo sapiens) + Leucine-rich repeat-containing protein 26 (Homo sapiens) (Q2I0M4 whole entry, looked up, one chain of several): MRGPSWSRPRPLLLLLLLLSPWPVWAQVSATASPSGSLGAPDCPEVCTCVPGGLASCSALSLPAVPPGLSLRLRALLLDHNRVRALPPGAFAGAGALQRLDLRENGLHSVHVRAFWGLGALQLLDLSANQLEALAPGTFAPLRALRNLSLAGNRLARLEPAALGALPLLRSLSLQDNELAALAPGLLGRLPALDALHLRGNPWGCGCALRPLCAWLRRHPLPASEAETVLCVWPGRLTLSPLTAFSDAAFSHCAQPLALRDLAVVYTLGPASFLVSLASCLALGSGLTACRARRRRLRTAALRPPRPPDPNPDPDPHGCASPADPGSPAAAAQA

[16] = drug combination growth inhibition, ovarian cancer – cell-based, oncology-focused library, rucaparib conditional, profiling panel (AID 1508598); details: patient-derived ovarian cancer cells, CellTiter-Glo viability, 144 h, stronger effect = lower value
[17] = measured here: epithelial PC-3E GFP cell survival
[18] = measured here: mesenchymal TEM4-18 mCherry cell survival
[19] = MELAS cybrid survival, CellTiter-Glo 48 h, stronger effect = higher value
[20] = Rieske KO mouse fibroblast survival, CellTiter-Glo 72 h

## CC1Cc2ccccc2N1NC(=O)c1ccc(Cl)c(S(N)(=O)=O)c1 (centres undefined)
[1]; at 10 µM
  nuclear beta-catenin stimulation: 1% (inactive)
[1]; stimulation, at 2 µM
  nuclear beta-catenin stimulation: 6%
[2]
  insulin secretion stimulation: -0.1% (inactive)
[3]
  viability decrease: -7.2% (inactive)
[4]
  tube area decrease: 2.8% (inactive)
[5]
  GLP1 secretion stimulation: 4.6% (inactive)
[6]
  inhibition of viability: -2.13% (inactive)
[7]
  viability decrease (inhibition): -2.3% (inactive)
[8]
  viability decrease (inhibition): 3.8% (inactive)
[9]
  inhibition: 0.53% (inactive)
[10]
  mean signal: 231 (inactive)
[11]
  red/green cell ratio (normalised): 1.37 (inactive)
[11]; [17]
  normalised cell number: 1.01
[11]; [18]
  normalised cell number: 1.38
[12]; [19]
  z-score: -0.244 (inactive) and 0.521 (inactive) and 0.421 (inactive)
[12]; [20]
  z-score: 0.75 and 0.194 and 0.772
[13]
  remaining NAD: 10 nM (inactive)
[14]
  luciferase signal: 56 AU (inactive)
F380Y
  log fold change Tl+ flux: 0.00177 (inactive)
F380Y/beta1
  log fold change Tl+ flux: 0.039 (inactive)
F380Y/beta2Delta
  log fold change Tl+ flux: 0.049 (inactive)
F380Y/beta4
  log fold change Tl+ flux: 0.0552 (inactive)
[15]
  log fold change Tl+ flux: -0.0185 (inactive)

## N[C@@H]1CONC1=O
[1]; at 10 µM
  nuclear beta-catenin stimulation: 0.4% (inactive)
[1]; stimulation, at 2 µM
  nuclear beta-catenin stimulation: 3.4%
[2]
  insulin secretion stimulation: 1.4% (inactive)
[3]
  viability decrease: -9.9% (inactive)
[4]
  tube area decrease: 3.2% (inactive)
[5]
  GLP1 secretion stimulation: -0.7% (inactive)
[6]
  inhibition of viability: 8.67% (inactive)
[7]
  viability decrease (inhibition): -6.2% (inactive)
[8]
  viability decrease (inhibition): -14.1% (inactive)
[9]
  inhibition: 6.28% (inactive)
[10]
  mean signal: 211 (inactive)
[11]
  red/green cell ratio (normalised): 1.34 (inactive)
[11]; [17]
  normalised cell number: 1.27
[11]; [18]
  normalised cell number: 1.71
[12]; [19]
  z-score: 0.819 (inactive)
[12]; [20]
  z-score: 0.724
[13]
  remaining NAD: 10 nM (inactive)
[14]
  luciferase signal: 64 AU (inactive)
F380Y
  log fold change Tl+ flux: 0.0411 (inactive) and -0.0245 (inactive)
F380Y/beta1
  log fold change Tl+ flux: 0.0612 (inactive)
F380Y/beta2Delta
  log fold change Tl+ flux: -0.00859 (inactive) and -0.0479 (inactive)
F380Y/beta4
  log fold change Tl+ flux: 0.0351 (inactive)
[15]
  log fold change Tl+ flux: -0.0244 (inactive) and 0.0135 (inactive)

## CC1=NS(=O)(=O)c2cc(Cl)ccc2N1
[1]; at 10 µM
  nuclear beta-catenin stimulation: 0.5% (inactive)
[1]; stimulation, at 2 µM
  nuclear beta-catenin stimulation: 2.4%
[2]
  insulin secretion stimulation: 1.9% (inactive)
[3]
  viability decrease: 2.4% (inactive)
[4]
  tube area decrease: 0.4% (inactive)
[5]
  GLP1 secretion stimulation: 0.6% (inactive)
[6]
  inhibition of viability: 26.2% (inactive)
[7]
  viability decrease (inhibition): 8.5% (active)
[8]
  viability decrease (inhibition): 1.1% (inactive)
[9]
  inhibition: 4.77% (inactive)
[10]
  mean signal: 242 (inactive)
[11]
  red/green cell ratio (normalised): 1.18 (inactive)
[11]; [17]
  normalised cell number: 0.96
[11]; [18]
  normalised cell number: 1.14
[12]; [19]
  z-score: -0.405 (inactive) and -0.0836 (inactive)
[12]; [20]
  z-score: 0.049 and -0.314
[13]
  remaining NAD: 10 nM (inactive)
[14]
  luciferase signal: 68 AU (inactive)
F380Y
  log fold change Tl+ flux: -0.0365 (inactive)
F380Y/beta1
  log fold change Tl+ flux: -0.0354 (inactive)
F380Y/beta2Delta
  log fold change Tl+ flux: 0.0204 (inactive)
F380Y/beta4
  log fold change Tl+ flux: -0.0353 (inactive)
[15]
  log fold change Tl+ flux: -0.0135 (inactive)

## CC(C)C(=O)Nc1ccc([N+](=O)[O-])c(C(F)(F)F)c1
[1]; at 10 µM
  nuclear beta-catenin stimulation: 0.6% (inactive)
[1]; stimulation, at 2 µM
  nuclear beta-catenin stimulation: -0.2%
[2]
  insulin secretion stimulation: 3.4% (inactive)
[3]
  viability decrease: 13.4% (inactive)
[4]
  tube area decrease: -12.8% (inactive)
[5]
  GLP1 secretion stimulation: -0.5% (inactive)
[6]
  inhibition of viability: 25.5% (inactive)
[7]
  viability decrease (inhibition): 40.5% (inactive)
[8]
  viability decrease (inhibition): -3.7% (inactive)
[9]
  inhibition: -5.89% (inactive)
[10]
  mean signal: 187 (inactive)
[11]
  red/green cell ratio (normalised): 1.03 (inactive)
[11]; [17]
  normalised cell number: 0.92
[11]; [18]
  normalised cell number: 0.95
[12]; [19]
  z-score: -0.353 (inactive) and 0.314 (inactive) and 0.345 (inactive)
[12]; [20]
  z-score: 0.471 and 0.28 and 0.177
[16]; at 0.000305 µM, OCI-C5x cells, with rucaparib 10 µM, 100% = cells with rucaparib alone
  viability: 102% (inactive)
[16]; at 0.000305 µM, OCI-C5x cells, without rucaparib
  viability: 114% (inactive)
[16]; at 0.000305 µM, OCI-P5x cells, with rucaparib 20 µM, 100% = cells with rucaparib alone
  viability: 93.2% (active)
[16]; at 0.000305 µM, OCI-P5x cells, without rucaparib
  viability: 103% (inactive)
[16]; at 0.00122 µM, OCI-C5x cells, with rucaparib 10 µM, 100% = cells with rucaparib alone
  viability: 114% (inactive)
[16]; at 0.00122 µM, OCI-C5x cells, without rucaparib
  viability: 115% (inactive)
[16]; at 0.00122 µM, OCI-P5x cells, with rucaparib 20 µM, 100% = cells with rucaparib alone
  viability: 98.6% (active)
[16]; at 0.00122 µM, OCI-P5x cells, without rucaparib
  viability: 104% (inactive)
[16]; at 0.00488 µM, OCI-C5x cells, with rucaparib 10 µM, 100% = cells with rucaparib alone
  viability: 111% (inactive)
[16]; at 0.00488 µM, OCI-C5x cells, without rucaparib
  viability: 113% (inactive)
[16]; at 0.00488 µM, OCI-P5x cells, with rucaparib 20 µM, 100% = cells with rucaparib alone
  viability: 107% (inactive)
[16]; at 0.00488 µM, OCI-P5x cells, without rucaparib
  viability: 106% (inactive)
[16]; at 0.0195 µM, OCI-C5x cells, with rucaparib 10 µM, 100% = cells with rucaparib alone
  viability: 114% (inactive)
[16]; at 0.0195 µM, OCI-C5x cells, without rucaparib
  viability: 118% (inactive)
[16]; at 0.0195 µM, OCI-P5x cells, with rucaparib 20 µM, 100% = cells with rucaparib alone
  viability: 104% (inactive)
[16]; at 0.0195 µM, OCI-P5x cells, without rucaparib
  viability: 105% (inactive)
[16]; at 0.0781 µM, OCI-C5x cells, with rucaparib 10 µM, 100% = cells with rucaparib alone
  viability: 112% (inactive)
[16]; at 0.0781 µM, OCI-C5x cells, without rucaparib
  viability: 116% (inactive)
[16]; at 0.0781 µM, OCI-P5x cells, with rucaparib 20 µM, 100% = cells with rucaparib alone
  viability: 103% (inactive)
[16]; at 0.0781 µM, OCI-P5x cells, without rucaparib
  viability: 112% (inactive)
[16]; at 0.313 µM, OCI-C5x cells, with rucaparib 10 µM, 100% = cells with rucaparib alone
  viability: 109% (inactive)
[16]; at 0.313 µM, OCI-C5x cells, without rucaparib
  viability: 109% (inactive)
[16]; at 0.313 µM, OCI-P5x cells, with rucaparib 20 µM, 100% = cells with rucaparib alone
  viability: 109% (inactive)
[16]; at 0.313 µM, OCI-P5x cells, without rucaparib
  viability: 115% (inactive)
[16]; at 1.25 µM, OCI-C5x cells, with rucaparib 10 µM, 100% = cells with rucaparib alone
  viability: 107% (inactive)
[16]; at 1.25 µM, OCI-C5x cells, without rucaparib
  viability: 118% (inactive)
[16]; at 1.25 µM, OCI-P5x cells, with rucaparib 20 µM, 100% = cells with rucaparib alone
  viability: 101% (inactive)
[16]; at 1.25 µM, OCI-P5x cells, without rucaparib
  viability: 113% (inactive)
[16]; at 5 µM, OCI-C5x cells, with rucaparib 10 µM, 100% = cells with rucaparib alone
  viability: 112% (inactive)
[16]; at 5 µM, OCI-C5x cells, without rucaparib
  viability: 133% (inactive)
[16]; at 5 µM, OCI-P5x cells, with rucaparib 20 µM, 100% = cells with rucaparib alone
  viability: 104% (inactive)
[16]; at 5 µM, OCI-P5x cells, without rucaparib
  viability: 112% (inactive)
[13]
  remaining NAD: 10 nM (inactive)
[14]
  luciferase signal: 76 AU (inactive)
F380Y
  log fold change Tl+ flux: 0.0165 (inactive)
F380Y/beta1
  log fold change Tl+ flux: 0.104 (inactive)
F380Y/beta2Delta
  log fold change Tl+ flux: -0.0159 (inactive)
F380Y/beta4
  log fold change Tl+ flux: -0.0805 (inactive)
[15]
  log fold change Tl+ flux: -0.0492 (inactive)
